Experimental data from PubChem BioAssay.
“And” between values parts separate entries of the source, which are not always exact repeats. Equal values may be shown once. The source made the active and inactive calls.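 The calls were made as follows, unless noted: active = thallium flux through the channel raised or lowered by more than 3 SD from vehicle-only wells, actives on both sides; inactive = the rest.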

Legend:
[1] = Wnt pathway potentiators raising nuclear beta-catenin – imaging, WNT3A-conditioned medium, mouse C2C12, NPC library, primary screen (AID 1117326; in the data active = nuclear beta-catenin stimulation mostly above about 4.2%, no sharp cut-off; inactive = mostly below about 10%); conditions: stronger effect = higher value
[2] = stimulators of insulin release from INS-1E, primary screen, cell-based, 5 mM glucose, NPC library (AID 1117329;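 active = compound raises insulin release from rat beta cells at 5 mM glucose, no numeric limit stated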); conditions: rat INS-1E insulin secretion, at 10 µM, stronger effect = higher value
[3] = growth inhibition of GSK3B-pretreated HCT116 cells – cell-based, CellTiter-Glo, 0.2 to 20 µM (AID 1117336;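 active = compounds lowering colon cancer cell viability after pretreatment blocking the GSK3B kinase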); conditions: HCT116 viability after GSK3B inhibitor, at 20 µM, stronger effect = higher value
[4] = inhibition of endothelial tube formation, primary screen, imaging, VEGF stimulated, CD31 staining, tube area, NPC library (AID 1117340;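 active = compound that reduces growth-factor-driven endothelial tube area in a mixed cell culture, no cutoff stated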); conditions: VEGF-stimulated ADSC/ECFC co-culture, at 10 µM, stronger effect = higher value
[5] = GLP1 release stimulators, primary, NCI-H716, NPC library (AID 1117341;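 active = compound raises GLP1 secretion from the human gut endocrine cells, with no numeric limit stated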); conditions: NCI-H716 cells, at 10 µM, stronger effect = higher value
[6] = HCT116 colon cancer cell growth inhibition, primary screen, CellTiter-Glo luminescence, NPC library (AID 1117342;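 active = compounds that lower survival of HCT116 colon cancer cells in the luminescence readout, no numeric limit stated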); conditions: at 20 µM (top of the series)
[7] = reduced SW480 viability measured with CellTiter-Glo, NPC library, primary (AID 1117343;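 active = compounds that lower viability of the colon cancer cells in the luminescence readout, with no numeric limit stated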); conditions: CellTiter-Glo luminescence; at 20 µM (top of the series)
[8] = NPC library primary testing for decreased DLD-1 cell viability via CellTiter-Glo (AID 1117346;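 active = compounds that lower survival of DLD-1 colon cancer cells in the luminescence readout, no cutoff given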); conditions: DLD-1 viability, CellTiter-Glo luminescence; at 20 µM (top of the series)
[9] = target: 6-phosphogluconate dehydrogenase, decarboxylating (Homo sapiens) (UniProt P52209); assay: inhibition of human phosphogluconate dehydrogenase – biochemical, recombinant enzyme, NADPH absorbance, primary screen (AID 1159550;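 active = at least 20% inhibition of 6-phosphogluconate dehydrogenase activity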); conditions: recombinant 6PGD, NADPH absorbance 341 nm; at 10 µM; stronger effect = higher value
Sequence of 6-phosphogluconate dehydrogenase, decarboxylating (Homo sapiens) (P52209 whole entry, looked up): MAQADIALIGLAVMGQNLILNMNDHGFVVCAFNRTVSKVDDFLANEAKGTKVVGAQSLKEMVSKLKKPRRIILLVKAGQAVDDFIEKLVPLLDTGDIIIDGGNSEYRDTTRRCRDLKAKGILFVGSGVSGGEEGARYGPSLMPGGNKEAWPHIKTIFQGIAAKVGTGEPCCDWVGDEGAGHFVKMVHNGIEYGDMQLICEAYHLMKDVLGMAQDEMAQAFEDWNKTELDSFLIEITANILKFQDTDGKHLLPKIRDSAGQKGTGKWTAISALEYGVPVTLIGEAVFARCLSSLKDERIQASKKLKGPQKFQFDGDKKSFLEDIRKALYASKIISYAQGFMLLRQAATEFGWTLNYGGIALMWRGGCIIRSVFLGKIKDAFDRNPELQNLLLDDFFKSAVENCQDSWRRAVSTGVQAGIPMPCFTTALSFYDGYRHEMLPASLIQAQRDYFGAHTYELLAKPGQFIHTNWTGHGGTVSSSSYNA

[10] = EMT-state selective cytotoxicity in co-culture – imaging, PC-3E GFP, TEM4-18 mCherry, primary screen (AID 1345086;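 active = compounds killing one labelled cell type while sparing the other, by normalised counts and ratio limits, not self-fluorescent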;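 as to all read-outs here: cells exposed to compound for 72 h before imaging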;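 as to red/green cell ratio (normalised): normalised mesenchymal count divided by normalised epithelial count so high means epithelial killing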); conditions: PC-3E GFP / TEM4-18 mCherry co-culture, imaging cell counts, at 1 µM; for red/green cell ratio (normalised): actives lie on both sides, counts scaled to control wells, 1 = unselective
[11] = MELAS cybrid and Rieske KO viability enhancers – cell-based, MELAS cybrids, Rieske KO mouse fibroblasts, CellTiter-Glo, primary screen (AID 1508586;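 active = mean z-score across replicates of 1.96 or higher in either the MELAS or the Rieske mutant cell line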;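 also: z relative to plate mean and SD of compound and empty wells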); conditions: low glucose
[12] = target: NAD(+) hydrolase SARM1 (Homo sapiens) (UniProt Q6SZW1); assay: blocking NAD cleavage by SARM1 SAM-TIR – cell lysate, NAD-Glo luminescence (AID 1508614;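 active = compound whose remaining NAD level is above about 45 nM, limit read from the data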;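 also: higher remaining NAD means stronger inhibition of SARM1 NADase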); conditions: SAM-TIR HEK293T lysate NADase, at 1 µM, stronger effect = higher value
Sequence of NAD(+) hydrolase SARM1 (Homo sapiens) (Q6SZW1 whole entry, looked up, the tested form may be a part): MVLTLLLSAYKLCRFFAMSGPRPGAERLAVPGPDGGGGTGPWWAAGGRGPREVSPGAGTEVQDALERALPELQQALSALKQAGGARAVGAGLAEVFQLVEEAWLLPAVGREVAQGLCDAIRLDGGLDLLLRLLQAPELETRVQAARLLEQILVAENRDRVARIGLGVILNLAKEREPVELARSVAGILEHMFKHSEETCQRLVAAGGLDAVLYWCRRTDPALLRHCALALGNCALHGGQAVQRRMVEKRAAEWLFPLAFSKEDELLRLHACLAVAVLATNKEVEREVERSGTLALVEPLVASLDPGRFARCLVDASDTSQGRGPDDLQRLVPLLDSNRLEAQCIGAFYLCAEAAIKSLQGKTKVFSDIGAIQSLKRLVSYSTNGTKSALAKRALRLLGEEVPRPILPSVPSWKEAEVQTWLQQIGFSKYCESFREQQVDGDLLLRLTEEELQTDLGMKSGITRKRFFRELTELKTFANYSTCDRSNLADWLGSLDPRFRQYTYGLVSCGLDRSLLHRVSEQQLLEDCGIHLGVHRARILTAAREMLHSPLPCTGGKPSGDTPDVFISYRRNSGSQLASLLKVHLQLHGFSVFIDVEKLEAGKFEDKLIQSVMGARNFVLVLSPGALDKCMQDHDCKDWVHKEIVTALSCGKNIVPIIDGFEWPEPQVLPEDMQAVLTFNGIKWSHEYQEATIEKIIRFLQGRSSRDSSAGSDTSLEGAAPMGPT

[13] = target: Mitogen-activated protein kinase 7 (Homo sapiens) (UniProt Q13164); assay: Gal4-ERK5 driven luciferase induction – cell-based, HTS, primary screen (AID 1508626;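 active = luciferase signal above three times the same-plate solvent-only control wells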;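 also: luciferase driven by Gal4-ERK5 fusion binding five Gal4 sites before minimal TATA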); conditions: HeLa Gal4-ERK5 transactivation, 18 h, at 5 µM, stronger effect = higher value
Sequence of Mitogen-activated protein kinase 7 (Homo sapiens) (Q13164 whole entry, looked up, the tested form may be a part): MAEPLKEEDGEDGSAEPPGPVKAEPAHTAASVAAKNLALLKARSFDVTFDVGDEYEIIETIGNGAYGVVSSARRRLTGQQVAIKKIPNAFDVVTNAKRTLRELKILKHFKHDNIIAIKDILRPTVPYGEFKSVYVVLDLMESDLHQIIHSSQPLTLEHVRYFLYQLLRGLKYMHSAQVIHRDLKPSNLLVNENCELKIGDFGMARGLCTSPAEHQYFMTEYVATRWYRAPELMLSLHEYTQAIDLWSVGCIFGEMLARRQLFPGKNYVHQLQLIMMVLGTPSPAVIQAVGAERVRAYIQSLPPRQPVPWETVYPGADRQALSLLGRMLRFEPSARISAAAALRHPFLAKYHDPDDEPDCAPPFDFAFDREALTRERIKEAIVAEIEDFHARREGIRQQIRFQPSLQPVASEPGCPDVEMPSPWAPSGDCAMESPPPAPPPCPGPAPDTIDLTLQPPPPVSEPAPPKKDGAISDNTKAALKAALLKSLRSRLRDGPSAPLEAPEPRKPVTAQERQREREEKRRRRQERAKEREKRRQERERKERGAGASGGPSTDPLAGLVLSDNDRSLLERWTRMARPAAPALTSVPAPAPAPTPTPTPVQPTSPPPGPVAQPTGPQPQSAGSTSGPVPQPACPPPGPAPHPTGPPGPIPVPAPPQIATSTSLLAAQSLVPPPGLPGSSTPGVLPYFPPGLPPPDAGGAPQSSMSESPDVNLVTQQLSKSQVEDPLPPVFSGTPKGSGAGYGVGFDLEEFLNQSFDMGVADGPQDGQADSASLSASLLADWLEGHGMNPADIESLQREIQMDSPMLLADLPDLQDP

F380Y = assay: BK channel mutant inhibitors and activators – cell-based, U2OS BacMam, thallium flux, beta subunits, selectivity assay, profiling panel (AID 1259406); conditions: U2OS BacMam BK variants, at 30 µM;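 also: initial slope of Thallos dye fluorescence rise after thallium is added; log ratio against the mean of 0.3% DMSO vehicle wells on the same plate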
F380Y/beta2Delta = assay: as above; conditions: U2OS BacMam BK variants, at 30 µM
[14] = target: Calcium-activated potassium channel subunit alpha-1 (Homo sapiens) + Leucine-rich repeat-containing protein 26 (Homo sapiens) (UniProt Q12791+Q2I0M4); assay: as above; conditions: U2OS BacMam BK variants, F380Y/Slo1WT/gamma1, at 30 µM
Sequence of Calcium-activated potassium channel subunit alpha-1 (Homo sapiens) + Leucine-rich repeat-containing protein 26 (Homo sapiens) (Q2I0M4 whole entry, looked up, one chain of several): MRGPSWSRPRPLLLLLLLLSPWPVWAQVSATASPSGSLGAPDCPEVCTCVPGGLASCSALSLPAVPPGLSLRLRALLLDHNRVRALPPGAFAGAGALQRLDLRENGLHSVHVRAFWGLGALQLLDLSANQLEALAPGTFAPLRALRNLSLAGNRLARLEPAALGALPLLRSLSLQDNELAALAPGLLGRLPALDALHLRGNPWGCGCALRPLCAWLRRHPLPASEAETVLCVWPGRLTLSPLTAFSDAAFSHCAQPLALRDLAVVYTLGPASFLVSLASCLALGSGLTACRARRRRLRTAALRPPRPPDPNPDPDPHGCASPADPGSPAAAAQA

[15] = system: Hepatitis C virus NS3 helicase; assay: blockers of NS3h binding to DNA – biochemical, fluorescence polarization, NIH Clinical Collection, primary screen (AID 743270; call rule not given here); conditions: NS3 helicase binding to Cy5-dT15 DNA, stronger effect = higher value, concentration not given here
[16] = target: Single-stranded DNA-binding protein (Escherichia coli (strain K12)) (UniProt P0AGE0); assay: SSB-ssDNA binding inhibitors – biochemical, fluorescence polarization, NIH Clinical Collection, counter-screen for HCV NS3 helicase inhibitor project (AID 743271; in the data active = inhibition above about 28%); conditions: E. coli SSB-DNA binding, stronger effect = higher value, concentration not given here
[17] = compounds distorting NS3 helicase fluorescence signal – biochemical, NIH Clinical Collection, artefact control for HCV NS3 helicase inhibitor project (AID 743272; call rule not given here;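 also: HCV NS3 helicase with a Cy5 labelled single stranded DNA probe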); conditions: fluorescence interference counterscreen, HCV NS3 helicase assay; stronger effect = lower value
[18] = viability loss with induced miR-34 in A549 – imaging, A549 dox-inducible miR-34, nuclei and caspase counts, primary screen (AID 1347080;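 active = compounds whose cell count with miR-34 switched on is under 0.7 times the count with it off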); conditions: A549 miR-34 inducible, Hoechst nuclei count, 48 h
[19] = measured here: epithelial PC-3E GFP cell survival
[20] = measured here: mesenchymal TEM4-18 mCherry cell survival
[21] = MELAS cybrid survival, CellTiter-Glo 48 h, stronger effect = higher value
[22] = Rieske KO mouse fibroblast survival, CellTiter-Glo 72 h
[23] = stronger effect = lower value, cell number ratio, induced over uninduced
[24] = measured here: relative caspase fold change +Dox/-Dox
[25] = measured here: total cells with miR-34 induction, stronger effect = lower value
[26] = measured here: total cells without miR-34 induction

CN(C)CCCN1c2ccccc2CCc2ccccc21
inactive: nuclear beta-catenin stimulation ([1]; at 10 µM) 0.8% | insulin secretion stimulation [2] 5.55% | tube area decrease [4] 0.8% | GLP1 secretion stimulation [5] 10% | inhibition of viability [6] 36.7% | viability decrease (inhibition) [8] -1.6% | inhibition [9] 2.5% | red/green cell ratio (normalised) [10] 1.07 | z-score [11, 21] -0.849 and -0.557 | remaining NAD [12] 10 nM | luciferase signal [13] 44 AU | log fold change Tl+ flux [14] 0.0488
1.14: normalised cell number [10, 20]
active: viability decrease [3] 57.9% | viability decrease (inhibition) [7] 70.5% | log fold change Tl+ flux (F380Y) 0.14 | log fold change Tl+ flux (F380Y/beta2Delta) 0.118
0.136 and -0.674: z-score [11, 22]
1.07: normalised cell number [10, 19]
-0.2%: nuclear beta-catenin stimulation ([1]; stimulation, at 2 µM)

NS(=O)(=O)c1cc2c(cc1C(F)(F)F)NCNS2(=O)=O
inactive: inhibition [15] -3.18% | inhibition [16] -0.48% | fluorescence ratio [17] 0.93 | nuclear beta-catenin stimulation ([1]; at 10 µM) -1% | insulin secretion stimulation [2] -0.5% | viability decrease [3] -8.5% | tube area decrease [4] -8.6% | GLP1 secretion stimulation [5] 0.4% | inhibition of viability [6] -2% | viability decrease (inhibition) [7] 10.4% | viability decrease (inhibition) [8] -13.4% | inhibition [9] -4.61% | red/green cell ratio (normalised) [10] 1.07 | fold change [18, 23] 0.934 and 0.925 and 0.803 | z-score [11, 21] 0.119 | remaining NAD [12] 10 nM | luciferase signal [13] 40 AU | log fold change Tl+ flux (F380Y) -0.0227 | log fold change Tl+ flux (F380Y/beta2Delta) 0.0255 | log fold change Tl+ flux [14] -0.0239
10900 and 9840 and 13200: cell count [18, 26]
2.9 and 1.27 and 0.875: fold change [18, 24]
0.185: z-score [11, 22]
0.95: normalised cell number [10, 19]
1.02: normalised cell number [10, 20]
10100 and 9100 and 10600: cell count [18, 25]
1%: nuclear beta-catenin stimulation ([1]; stimulation, at 2 µM)

CCN(CC)CCOC(=O)c1ccc(N)cc1
active: viability decrease (inhibition) [7] 56.5%
-0.3%: nuclear beta-catenin stimulation ([1]; stimulation, at 2 µM)
0.95: normalised cell number [10, 19]
inactive: inhibition [15] -3.18% | inhibition [16] 0.29% | fluorescence ratio [17] 0.92 | nuclear beta-catenin stimulation ([1]; at 10 µM) 0.6% | insulin secretion stimulation [2] 0.1% | viability decrease [3] 2.8% | tube area decrease [4] 7% | GLP1 secretion stimulation [5] -0.7% | inhibition of viability [6] 4.2% | viability decrease (inhibition) [8] 1.05% | inhibition [9] 2.32% | red/green cell ratio (normalised) [10] 1.08 | z-score [11, 21] -0.214 and -0.849 | remaining NAD [12] 10 nM | luciferase signal [13] 92 AU | log fold change Tl+ flux (F380Y) -0.0653 | log fold change Tl+ flux (F380Y/beta2Delta) 0.0223 | log fold change Tl+ flux [14] 0.0123
-0.241 and -0.347: z-score [11, 22]
1.03: normalised cell number [10, 20]

CN(C)CCC[C@@]1(c2ccc(F)cc2)OCc2cc(C#N)ccc21
-0.7%: nuclear beta-catenin stimulation ([1]; stimulation, at 2 µM)
active: insulin secretion stimulation [2] 31.7% | viability decrease (inhibition) [7] 66.3%
inactive: inhibition [15] -1.98% | inhibition [16] 6.83% | fluorescence ratio [17] 0.96 | nuclear beta-catenin stimulation ([1]; at 10 µM) 2.2% | viability decrease [3] 4.6% | tube area decrease [4] 3.6% | GLP1 secretion stimulation [5] 10.5% | inhibition of viability [6] -13.4% | viability decrease (inhibition) [8] 24.4% | inhibition [9] 8.36% | red/green cell ratio (normalised) [10] 0.99 | fold change [18, 23] 1.02 and 0.891 | z-score [11, 21] -0.471 and -0.676 | remaining NAD [12] 10 nM | log fold change Tl+ flux (F380Y) 0.0406 | log fold change Tl+ flux (F380Y/beta2Delta) 0.0188 | log fold change Tl+ flux [14] -0.0413
9420 and 10600: cell count [18, 26]
-0.0102 and -1.12: z-score [11, 22]
2.21 and 1.15: fold change [18, 24]
1.12: normalised cell number [10, 20]
1.13: normalised cell number [10, 19]
9600 and 9400: cell count [18, 25]

Cc1ccc(S(=O)(=O)NC(=O)NN2CCCCCC2)cc1
active: insulin secretion stimulation [2] 60.9%
1.09: normalised cell number [10, 19]
1.13: normalised cell number [10, 20]
-0.9%: nuclear beta-catenin stimulation ([1]; stimulation, at 2 µM)
-0.174 and -0.295: z-score [11, 22]
inactive: inhibition [15] -2.27% | inhibition [16] -2.76% | fluorescence ratio [17] 1 | nuclear beta-catenin stimulation ([1]; at 10 µM) 0.5% | viability decrease [3] -7% | tube area decrease [4] -13.2% | GLP1 secretion stimulation [5] 1.4% | inhibition of viability [6] -14.9% | viability decrease (inhibition) [7] -1.7% | viability decrease (inhibition) [8] 4.8% | inhibition [9] 16.2% | red/green cell ratio (normalised) [10] 1.04 | z-score [11, 21] -0.943 and -0.476 | remaining NAD [12] 10 nM | luciferase signal [13] 144 AU | log fold change Tl+ flux (F380Y) -0.0421 | log fold change Tl+ flux (F380Y/beta2Delta) -0.0238 | log fold change Tl+ flux [14] 0.0367

CC(CN1c2ccccc2Sc2ccccc21)N(C)C (centres undefined)
inactive: inhibition [15] -5% | inhibition [16] 3.34% | fluorescence ratio [17] 0.93 | nuclear beta-catenin stimulation ([1]; at 10 µM) 0% | insulin secretion stimulation [2] 7.9% | viability decrease [3] 28.6% | tube area decrease [4] 14.2% | GLP1 secretion stimulation [5] 5.7% | viability decrease (inhibition) [8] 28.8% | inhibition [9] 7.15% | red/green cell ratio (normalised) [10] 0.9 | z-score [11, 21] -0.251 and 0.0297 and -0.48 | remaining NAD [12] 10 nM | luciferase signal [13] 144 AU | log fold change Tl+ flux [14] -0.00524
1.05: normalised cell number [10, 20]
1.17: normalised cell number [10, 19]
-0.4%: nuclear beta-catenin stimulation ([1]; stimulation, at 2 µM)
-0.152 and -0.842 and 0.0934: z-score [11, 22]
active: inhibition of viability [6] 76.9% | viability decrease (inhibition) [7] 110% | log fold change Tl+ flux (F380Y) 0.2 | log fold change Tl+ flux (F380Y/beta2Delta) 0.393

Nc1ccc(S(=O)(=O)c2ccc(N)cc2)cc1
inactive: inhibition [15] -3.18% | inhibition [16] 0.29% | fluorescence ratio [17] 0.95 | nuclear beta-catenin stimulation ([1]; at 10 µM) -0.7% | insulin secretion stimulation [2] -2.3% | viability decrease [3] -8.05% | tube area decrease [4] 8.8% | GLP1 secretion stimulation [5] -1.2% | inhibition of viability [6] 1.3% | viability decrease (inhibition) [8] 7.95% | inhibition [9] 14.4% | red/green cell ratio (normalised) [10] 1.31 | fold change [18, 23] 0.912 and 0.897 and 0.875 | z-score [11, 21] 0.848 | remaining NAD [12] 10 nM | luciferase signal [13] 32 AU | log fold change Tl+ flux (F380Y) 0.0363 | log fold change Tl+ flux (F380Y/beta2Delta) 0.0421 | log fold change Tl+ flux [14] -0.0163
2.46 and 1.04 and 1.7: fold change [18, 24]
active: viability decrease (inhibition) [7] 59.5%
1.49: normalised cell number [10, 20]
0.158: z-score [11, 22]
-0.4%: nuclear beta-catenin stimulation ([1]; stimulation, at 2 µM)
1.14: normalised cell number [10, 19]
9830 and 8600 and 10200: cell count [18, 25]
10800 and 9580 and 11700: cell count [18, 26]
